Source: PMC5540273 (PLoS ONE, 2017)

Each compound was assayed on T1, BRK. Conditions: concentration: 1 μM, replicates: in singlicate; n = 1.
T1 construct: gene PTK6
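Also: KINOMEscan kinase panel screen.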

Row | Structure (SMILES) | %Inh [%]
1 | CN1C(=O)C(Nc2ccc(Cl)c(C(=O)O)c2)=C(c2ccc(Cl)cc2)C1=O [SB-404290] | 0
2 | Cc1cccc(-c2nc(-c3ccc(S(C)(=O)=O)cc3)sc2-c2ccnc(NCCc3ccccc3)c2)c1 | 0
3 | COc1cccc(-c2cc(-c3c[nH]nc3-c3ccccn3)ccn2)c1 [GW680338] | 4
4 | Cl.NC(=O)c1cccc(Nc2nccc(Nc3ccc(Oc4cccc(Cl)c4)c(Cl)c3)n2)c1 [GW659008] | 69
5 | Cn1ccc2ncnc(Oc3ccc(NC(=O)Nc4ccccc4)cc3)c21 | 6
6 | Cc1ccc(C(=O)Nc2ccc(Nc3ccnc4cc(-c5ccccn5)ccc34)cc2O)cc1.Cl [GW440146] | 29
7 | Cc1c(O)cccc1Nc1ccnc2ccc(C(F)(F)F)cc12.Cl [GW466413] | 86
8 | CC(C)(C)c1ccc(C(=O)Nc2cn3cc(-c4cccnc4)ccc3n2)cc1 | 0
9 | CC1=C(C(=O)Nc2cc3cn[nH]c3cc2F)C(c2ccc(C(F)(F)F)cc2)CC(=O)N1 (centres unmarked) [GSK429286] | 20
10 | Cl.c1ccc(-c2n[nH]cc2-c2ccnc(-c3ccc(CN4CCOCC4)cc3)c2)nc1 [GW776245] | 0
11 | Cc1cccc(-c2cc(Nc3ccncc3)c3ccccc3n2)n1 [GSK223675] | 0
12 | Cc1cccc(-c2nc(Nc3ccncc3)c3ccccc3n2)n1 [GW855857] | 13
13 | COc1ccc2nc(-c3cccc(C)n3)nc(Nc3ccncc3)c2c1 [GSK204919] | 8
14 | COc1ccc(C2=C(Nc3cccc(C(=O)O)c3)C(=O)NC2=O)cc1 [SB-390765] | 0
15 | COc1ccc(Nc2nccc(-c3cccc(NC(=O)c4cc5cc(F)ccc5[nH]4)c3)n2)cc1 [GSK1229782] | 22
16 | CCCc1ccc(S(=O)(=O)NC2CCN(c3ccnc(Nc4ccc(F)cc4)n3)C2)cc1 (centres unmarked) [GSK1379715] | 0
17 | CC(=O)Nc1nc2cnc(Nc3cc(NC(=O)c4cccc(CCC#N)c4)ccc3C)nc2s1 | 0

Row | Structure (SMILES) | %Inh [%]
18 | Cc1ccc(NC(=O)Nc2cc(C(C)(C)C)nn2-c2ccccc2)cc1 [GSK1014915] | 20
19 | Cc1cccc(-c2nc(Nc3ccc4[nH]ncc4c3)c3ccccc3n2)n1 [GW857175] | 2
20 | Cc1cccc(-c2nc(C)cc(Nc3ccncc3)n2)n1 [GSK257997] | 2
21 | CS(=O)(=O)c1ccc(-c2nc3n(c2-c2ccncc2)CCC3)cc1 [SKF-105942] | 15
22 | O=C(Nc1ccc2c(c1)OCO2)NC1CCN(c2ccnc(Nc3ccc(F)cc3)n2)C1 (centres unmarked) [GSK1379724] | 16
23 | O=c1cc(N2CCOCC2)nc2n(Cc3cccc(Cl)c3Cl)ccn12 [GSK2286295] | 8
24 | COC(=O)c1c(-c2ccccc2)c2cc(OC)ccc2c(=O)n1Cc1ccccc1 | 0
25 | O=C(Nc1ccccc1)Nc1cccc(Oc2ccc3nccn3n2)c1 | 0
26 | Fc1cc(Cl)ccc1Nc1ccnc2cc(I)ccc12 [GW551191] | 19
27 | Cc1ccc(NC(=O)Nc2cccc(Cl)c2)cc1-c1ccc(C(=O)Nc2ccncc2)cc1 [GSK1398468] | 13
28 | O=C(O)COc1ncnc2cc(-c3ccc4[nH]ncc4c3)sc12 | 100
29 | Cn1ccc2ncnc(Oc3cccc(C(=O)Nc4ccccc4)c3)c21 | 15
30 | Cc1ccccc1-n1cnc2c(N)ncnc21 [SKF-97510] | 5
31 | COc1cc2ncnc(Nc3ccc4nc(-c5ccccc5)[nH]c4c3)c2cc1OC.Cl [GW282450] | 0
32 | Cl.O=C(Nc1cccc(-c2nn3ncccc3c2-c2ccnc(Nc3cccnc3)n2)c1)c1c(F)cccc1F [GSK312879] | 21
33 | NC(=O)c1nnc2ccccc2c1N | 9
34 | CN(C)CCN(C)C(=O)c1cc(-c2ccncc2)c(-c2ccc(Cl)c(O)c2)o1.Cl.Cl [SB-710397] | 29

These compounds were tested on BRSK1. Conditions: concentration: 1 μM, replicates: in singlicate; n = 1.

Row | Structure (SMILES) | %Inh [%]
35 | CN1C(=O)C(Nc2ccc(Cl)c(C(=O)O)c2)=C(c2ccc(Cl)cc2)C1=O [SB-404290] | 0
36 | Cc1cccc(-c2nc(-c3ccc(S(C)(=O)=O)cc3)sc2-c2ccnc(NCCc3ccccc3)c2)c1 | 3
37 | COc1cccc(-c2cc(-c3c[nH]nc3-c3ccccn3)ccn2)c1 [GW680338] | 3
38 | Cl.NC(=O)c1cccc(Nc2nccc(Nc3ccc(Oc4cccc(Cl)c4)c(Cl)c3)n2)c1 [GW659008] | 0
39 | Cn1ccc2ncnc(Oc3ccc(NC(=O)Nc4ccccc4)cc3)c21 | 0
40 | Cc1ccc(C(=O)Nc2ccc(Nc3ccnc4cc(-c5ccccn5)ccc34)cc2O)cc1.Cl [GW440146] | 0
41 | Cc1c(O)cccc1Nc1ccnc2ccc(C(F)(F)F)cc12.Cl [GW466413] | 0
42 | CC(C)(C)c1ccc(C(=O)Nc2cn3cc(-c4cccnc4)ccc3n2)cc1 | 6
43 | CC1=C(C(=O)Nc2cc3cn[nH]c3cc2F)C(c2ccc(C(F)(F)F)cc2)CC(=O)N1 (centres unmarked) [GSK429286] | 5
44 | Cl.c1ccc(-c2n[nH]cc2-c2ccnc(-c3ccc(CN4CCOCC4)cc3)c2)nc1 [GW776245] | 0
45 | Cc1cccc(-c2cc(Nc3ccncc3)c3ccccc3n2)n1 [GSK223675] | 0
46 | Cc1cccc(-c2nc(Nc3ccncc3)c3ccccc3n2)n1 [GW855857] | 0
47 | COc1ccc2nc(-c3cccc(C)n3)nc(Nc3ccncc3)c2c1 [GSK204919] | 4
48 | COc1ccc(C2=C(Nc3cccc(C(=O)O)c3)C(=O)NC2=O)cc1 [SB-390765] | 0
49 | COc1ccc(Nc2nccc(-c3cccc(NC(=O)c4cc5cc(F)ccc5[nH]4)c3)n2)cc1 [GSK1229782] | 4
50 | CCCc1ccc(S(=O)(=O)NC2CCN(c3ccnc(Nc4ccc(F)cc4)n3)C2)cc1 (centres unmarked) [GSK1379715] | 0
51 | CC(=O)Nc1nc2cnc(Nc3cc(NC(=O)c4cccc(CCC#N)c4)ccc3C)nc2s1 | 0

Row | Structure (SMILES) | %Inh [%]
52 | Cc1ccc(NC(=O)Nc2cc(C(C)(C)C)nn2-c2ccccc2)cc1 [GSK1014915] | 100
53 | Cc1cccc(-c2nc(Nc3ccc4[nH]ncc4c3)c3ccccc3n2)n1 [GW857175] | 0
54 | Cc1cccc(-c2nc(C)cc(Nc3ccncc3)n2)n1 [GSK257997] | 0
55 | CS(=O)(=O)c1ccc(-c2nc3n(c2-c2ccncc2)CCC3)cc1 [SKF-105942] | 0
56 | O=C(Nc1ccc2c(c1)OCO2)NC1CCN(c2ccnc(Nc3ccc(F)cc3)n2)C1 (centres unmarked) [GSK1379724] | 0
57 | O=c1cc(N2CCOCC2)nc2n(Cc3cccc(Cl)c3Cl)ccn12 [GSK2286295] | 13
58 | COC(=O)c1c(-c2ccccc2)c2cc(OC)ccc2c(=O)n1Cc1ccccc1 | 9
59 | O=C(Nc1ccccc1)Nc1cccc(Oc2ccc3nccn3n2)c1 | 0
60 | Fc1cc(Cl)ccc1Nc1ccnc2cc(I)ccc12 [GW551191] | 2
61 | Cc1ccc(NC(=O)Nc2cccc(Cl)c2)cc1-c1ccc(C(=O)Nc2ccncc2)cc1 [GSK1398468] | 100
62 | O=C(O)COc1ncnc2cc(-c3ccc4[nH]ncc4c3)sc12 | 5
63 | Cn1ccc2ncnc(Oc3cccc(C(=O)Nc4ccccc4)c3)c21 | 0
64 | Cc1ccccc1-n1cnc2c(N)ncnc21 [SKF-97510] | 0
65 | COc1cc2ncnc(Nc3ccc4nc(-c5ccccc5)[nH]c4c3)c2cc1OC.Cl [GW282450] | 0
66 | Cl.O=C(Nc1cccc(-c2nn3ncccc3c2-c2ccnc(Nc3cccnc3)n2)c1)c1c(F)cccc1F [GSK312879] | 8
67 | NC(=O)c1nnc2ccccc2c1N | 22
68 | CN(C)CCN(C)C(=O)c1cc(-c2ccncc2)c(-c2ccc(Cl)c(O)c2)o1.Cl.Cl [SB-710397] | 2
